Test in all cases: PBM; 200 nM protein, PBS
Common to all, as to settings: dsDNA, one strand shown

Assay [1] deals with NKX2-5 (Homo sapiens, UniProt P52952 125-210, R139K).
Assay [2] has as its target T1, NKX2-4 (Homo sapiens, UniProt Q9H2Z4 175-261, P217L).
T1 sequence: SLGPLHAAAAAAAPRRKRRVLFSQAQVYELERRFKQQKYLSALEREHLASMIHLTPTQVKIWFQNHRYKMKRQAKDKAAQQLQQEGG

Assay [3] has as its target T2, NKX2-4 (Homo sapiens, UniProt Q9H2Z4 175-261, T231S).
T2 sequence: T1 sequence with L43P, T57S

For assay [4], the target named is T3, NKX2-4 (Homo sapiens, UniProt Q9H2Z4 175-261).
T3 sequence: T1 sequence with L43P

In assay [5] the target is T4, NKX2-6 (Homo sapiens, UniProt A6NCS4 118-204, R150C).
T4 sequence: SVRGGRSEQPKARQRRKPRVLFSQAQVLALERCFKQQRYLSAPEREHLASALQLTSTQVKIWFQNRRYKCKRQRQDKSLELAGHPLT

Assay [6] deals with T5, NKX2-6 (Homo sapiens, UniProt A6NCS4 118-204).
T5 sequence: T4 sequence with C33R

Assay [7] deals with T6, NKX2-4 (Homo sapiens, UniProt Q9H2Z4 175-261, R246Q).
T6 sequence: T1 sequence with L43P, R72Q

In assay [8] the target is T7, NKX2-6 (Homo sapiens, UniProt A6NCS4 118-204, F151L).
T7 sequence: T4 sequence with C33R, F34L

Assay [9] addresses NKX2-5 (Homo sapiens, UniProt P52952 125-210).
Assay [10] has as its target NKX3-2 (Homo sapiens, UniProt P78367 192-278, P234S).
In assay [11] the target is NKX3-2 (Homo sapiens, UniProt P78367 192-278).
Sequence of NKX3-2 (Homo sapiens, UniProt P78367 192-278) (P78367 192-278): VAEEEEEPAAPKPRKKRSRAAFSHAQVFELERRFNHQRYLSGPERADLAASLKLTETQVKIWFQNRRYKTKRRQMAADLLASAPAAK

Substitutions are numbered along the chain they refer to.

Sequence of NKX3-2 (Homo sapiens, UniProt P78367 192-278, P234S) (P78367 192-278 P234S): as the sequence (P78367 192-278) above, with P43S counted along it
Sequence of NKX2-5 (Homo sapiens, UniProt P52952 125-210) (P52952 125-210): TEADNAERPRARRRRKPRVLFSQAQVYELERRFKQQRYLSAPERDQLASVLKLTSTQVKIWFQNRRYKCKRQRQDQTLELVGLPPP
Sequence of NKX2-5 (Homo sapiens, UniProt P52952 125-210, R139K) (P52952 125-210 R139K): as the sequence (P52952 125-210) above, with R15K counted along it

In the case of CACTCAAG, the binding signal in the assay with NKX2-5 [1] was 12.5 upbm affinity estimate (log intensity, higher = more binding, comparable within an allelic series); with NKX2-4 [2] it was 12.5 upbm affinity estimate (log intensity, higher = more binding, comparable within an allelic series); with NKX2-4 [3] it was 13 upbm affinity estimate (log intensity, higher = more binding, comparable within an allelic series); in the assay with NKX2-4 [4], 12.4 upbm affinity estimate (log intensity, higher = more binding, comparable within an allelic series); with NKX2-6 [5] it was 11.6 upbm affinity estimate (log intensity, higher = more binding, comparable within an allelic series); in the assay with NKX2-6 [6], 13.5 upbm affinity estimate (log intensity, higher = more binding, comparable within an allelic series). Also, the binding signal in the assay with NKX2-4 [7] was 13.1 upbm affinity estimate (log intensity, higher = more binding, comparable within an allelic series); in the assay with NKX2-6 [8], 10.5 upbm affinity estimate (log intensity, higher = more binding, comparable within an allelic series); with NKX2-5 [9], 12.3 upbm affinity estimate (log intensity, higher = more binding, comparable within an allelic series).
As for AGTACTTA, the binding signal in the assay with NKX2-5 [1] is 12.9 upbm affinity estimate (log intensity, higher = more binding, comparable within an allelic series); in the assay with NKX2-4 [2], 12.6 upbm affinity estimate (log intensity, higher = more binding, comparable within an allelic series); with NKX2-4 [3] it was 13.1 upbm affinity estimate (log intensity, higher = more binding, comparable within an allelic series); with NKX2-4 [4], 12.5 upbm affinity estimate (log intensity, higher = more binding, comparable within an allelic series); in the assay with NKX2-6 [5], 12 upbm affinity estimate (log intensity, higher = more binding, comparable within an allelic series); in the assay with NKX2-6 [6], 13.8 upbm affinity estimate (log intensity, higher = more binding, comparable within an allelic series). For the same sequence, the binding signal with NKX2-4 [7] is 13.1 upbm affinity estimate (log intensity, higher = more binding, comparable within an allelic series); with NKX2-6 [8], 11.2 upbm affinity estimate (log intensity, higher = more binding, comparable within an allelic series); with NKX3-2 [10], 12.6 upbm affinity estimate (log intensity, higher = more binding, comparable within an allelic series); with NKX2-5 [9], 12.8 upbm affinity estimate (log intensity, higher = more binding, comparable within an allelic series); in the assay with NKX3-2 [11], 12.7 upbm affinity estimate (log intensity, higher = more binding, comparable within an allelic series).
With GCACTTCA, the binding signal is 12.5 upbm affinity estimate (log intensity, higher = more binding, comparable within an allelic series) in the assay with NKX2-5 [1]; 12.6 upbm affinity estimate (log intensity, higher = more binding, comparable within an allelic series) in the assay with NKX2-4 [2]; 13 upbm affinity estimate (log intensity, higher = more binding, comparable within an allelic series) in the assay with NKX2-4 [3]; 12.5 upbm affinity estimate (log intensity, higher = more binding, comparable within an allelic series) with NKX2-4 [4]; 11.7 upbm affinity estimate (log intensity, higher = more binding, comparable within an allelic series) with NKX2-6 [5]; 13.3 upbm affinity estimate (log intensity, higher = more binding, comparable within an allelic series) in the assay with NKX2-6 [6]. For the same sequence, the binding signal with NKX2-4 [7] is 13.2 upbm affinity estimate (log intensity, higher = more binding, comparable within an allelic series); in the assay with NKX2-6 [8], 11.1 upbm affinity estimate (log intensity, higher = more binding, comparable within an allelic series); with NKX3-2 [10] it was 12.6 upbm affinity estimate (log intensity, higher = more binding, comparable within an allelic series); with NKX2-5 [9] it was 12.4 upbm affinity estimate (log intensity, higher = more binding, comparable within an allelic series); with NKX3-2 [11], 12.6 upbm affinity estimate (log intensity, higher = more binding, comparable within an allelic series).
On to CCACTTAC, for which the binding signal with NKX2-5 [1] was 13 upbm affinity estimate (log intensity, higher = more binding, comparable within an allelic series); in the assay with NKX2-4 [2], 12.6 upbm affinity estimate (log intensity, higher = more binding, comparable within an allelic series); with NKX2-4 [3] it was 12.9 upbm affinity estimate (log intensity, higher = more binding, comparable within an allelic series); with NKX2-4 [4], 12.4 upbm affinity estimate (log intensity, higher = more binding, comparable within an allelic series); with NKX2-6 [5] it was 12.2 upbm affinity estimate (log intensity, higher = more binding, comparable within an allelic series); with NKX2-6 [6] it was 13.7 upbm affinity estimate (log intensity, higher = more binding, comparable within an allelic series). Moreover, the binding signal with NKX2-4 [7] is 13 upbm affinity estimate (log intensity, higher = more binding, comparable within an allelic series); in the assay with NKX2-6 [8], 11 upbm affinity estimate (log intensity, higher = more binding, comparable within an allelic series); in the assay with NKX3-2 [10], 13.2 upbm affinity estimate (log intensity, higher = more binding, comparable within an allelic series); with NKX2-5 [9] it was 12.8 upbm affinity estimate (log intensity, higher = more binding, comparable within an allelic series); with NKX3-2 [11], 13.3 upbm affinity estimate (log intensity, higher = more binding, comparable within an allelic series).
For CACTTATC, the binding signal is 12.8 upbm affinity estimate (log intensity, higher = more binding, comparable within an allelic series) with NKX2-5 [1]; 12.7 upbm affinity estimate (log intensity, higher = more binding, comparable within an allelic series) with NKX2-4 [2]; 13 upbm affinity estimate (log intensity, higher = more binding, comparable within an allelic series) in the assay with NKX2-4 [3]; 12.5 upbm affinity estimate (log intensity, higher = more binding, comparable within an allelic series) with NKX2-4 [4]; 12.1 upbm affinity estimate (log intensity, higher = more binding, comparable within an allelic series) in the assay with NKX2-6 [5]; 13.8 upbm affinity estimate (log intensity, higher = more binding, comparable within an allelic series) with NKX2-6 [6]. Besides, the binding signal is 13.2 upbm affinity estimate (log intensity, higher = more binding, comparable within an allelic series) with NKX2-4 [7]; 11.2 upbm affinity estimate (log intensity, higher = more binding, comparable within an allelic series) in the assay with NKX2-6 [8]; 12.7 upbm affinity estimate (log intensity, higher = more binding, comparable within an allelic series) in the assay with NKX3-2 [10]; 12.8 upbm affinity estimate (log intensity, higher = more binding, comparable within an allelic series) with NKX2-5 [9]; 12.8 upbm affinity estimate (log intensity, higher = more binding, comparable within an allelic series) with NKX3-2 [11].
AGCACTTA: the binding signal with NKX2-5 [1] was 12.9 upbm affinity estimate (log intensity, higher = more binding, comparable within an allelic series); with NKX2-4 [2], 12.6 upbm affinity estimate (log intensity, higher = more binding, comparable within an allelic series); in the assay with NKX2-4 [3] it was 13 upbm affinity estimate (log intensity, higher = more binding, comparable within an allelic series); with NKX2-4 [4], 12.5 upbm affinity estimate (log intensity, higher = more binding, comparable within an allelic series); in the assay with NKX2-6 [5], 12 upbm affinity estimate (log intensity, higher = more binding, comparable within an allelic series); with NKX2-6 [6] it was 13.7 upbm affinity estimate (log intensity, higher = more binding, comparable within an allelic series). Further, the binding signal with NKX2-4 [7] was 13.1 upbm affinity estimate (log intensity, higher = more binding, comparable within an allelic series); in the assay with NKX2-6 [8], 11.3 upbm affinity estimate (log intensity, higher = more binding, comparable within an allelic series); with NKX3-2 [10] it was 12.9 upbm affinity estimate (log intensity, higher = more binding, comparable within an allelic series); with NKX2-5 [9], 12.8 upbm affinity estimate (log intensity, higher = more binding, comparable within an allelic series); with NKX3-2 [11], 12.9 upbm affinity estimate (log intensity, higher = more binding, comparable within an allelic series).

The values above are taken from PMC11006913.
